Bioassay records from PubChem BioAssay.
Only some compounds are listed: those with a hit (about 2.1% of all), similar ones and a draw of the others.
Wee1 stabilizer: inhibitors of human Wee1 degradation; P30291; HeLa Luc-Wee1K328M stability, luciferase luminescence; 100% = proteasome inhibitor MG132 effect; reporter increase, % at 5 µM; 220,000 compounds, 1.2% hits;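 active = activation above the mean of all tested compounds plus 3 SD, set per screening run, cut at about 8.8% in these data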;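 note: cells exposed to compound for 20 h before luminescence read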
Target sequence (P30291 whole entry K328M): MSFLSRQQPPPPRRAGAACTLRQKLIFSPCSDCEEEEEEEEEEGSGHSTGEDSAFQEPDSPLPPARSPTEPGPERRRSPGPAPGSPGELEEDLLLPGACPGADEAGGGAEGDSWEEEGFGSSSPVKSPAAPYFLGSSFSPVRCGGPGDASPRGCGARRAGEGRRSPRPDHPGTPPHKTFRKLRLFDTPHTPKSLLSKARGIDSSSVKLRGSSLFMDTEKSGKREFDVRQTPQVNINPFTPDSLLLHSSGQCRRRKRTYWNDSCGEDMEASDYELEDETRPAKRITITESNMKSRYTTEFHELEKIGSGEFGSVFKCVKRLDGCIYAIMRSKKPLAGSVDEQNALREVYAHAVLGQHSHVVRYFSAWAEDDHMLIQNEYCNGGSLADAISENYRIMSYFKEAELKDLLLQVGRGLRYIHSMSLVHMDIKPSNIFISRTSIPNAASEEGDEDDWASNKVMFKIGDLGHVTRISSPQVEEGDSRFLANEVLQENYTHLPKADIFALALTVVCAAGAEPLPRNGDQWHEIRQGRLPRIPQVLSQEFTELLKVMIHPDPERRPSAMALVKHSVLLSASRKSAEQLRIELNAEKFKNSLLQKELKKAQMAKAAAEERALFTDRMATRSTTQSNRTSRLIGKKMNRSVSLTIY
KLF5 inhibitor: kruppel-like factor 5 inhibition; DLD-1 KLF5 promoter-luciferase reporter, luminescence; inhibition, % at 5 µM; 290,000 compounds, 0.23% hits; AID 1700;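 active = inhibition above a per-plate limit of that plate's mean compound inhibition plus 3 SD, cut at about 60% in these data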;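 note: higher means less KLF5 promoter-driven luciferase light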
HIF act: HIF pathway transcriptional activation. 300,000 compounds, 0.32% hits. activation, % at 7.5 µM (by protocol). U2OS HRE-luciferase reporter, luminescence; normalized: DMSO 0%, desferrioxamine 100%;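 active = mean activation of at least 10% of the iron chelator positive control signal, with at least half of replicates also reaching 10%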
aSyn UTR inh: MLPCN primary screen, SNCA 5' untranslated region | alpha-synuclein 5'UTR reporter, inhibitor activity | inhibition, % (tested at 7.5 µM) | 300,000 compounds, 0.82% hits | AID 1813; in the data active = inhibition above about 60%;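 note: H4 neuroglioblastoma cells stably carrying SNCA 5'UTR luciferase fusion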
Platelet DG rel: platelet dense granule release activity. 300,000 compounds, 0.22% hits. human platelet-rich plasma, SFLLRN dense granule ATP release, luminescence. inhibition, %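 (compounds screened at 7.5 µM in platelet-rich plasma)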;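 active = mean replicate score, as percent of positive control, at or above 50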
Large screens that a line does not name were inactive.

NC(=O)c1sc2nc3c(c(-c4ccc(Cl)cc4)c2c1N)CCCC3	aSyn UTR inh 66
O=C(CCN1C(=O)/C(=C\C=C\c2ccccc2)SC1=S)Nc1ccccc1C(=O)O	none (no result: Wee1 stabilizer)
Cc1cc(C)c(S(=O)(=O)N2CCOC2CNC(=O)C(=O)NCCCN2CCOCC2)c(C)c1 (centres undefined)	none (no result: Wee1 stabilizer)
Cn1c(=O)n(C)c2cc(S(=O)(=O)NCc3ccco3)ccc21	none
Cc1[nH]c(=S)c(C#N)c(C)c1CCC#N	Platelet DG rel 76
CCCCn1c(N)c(N(CC(C)C)C(=O)CCCc2nc3ccccc3s2)c(=O)[nH]c1=O	none (no result: Wee1 stabilizer, KLF5 inhibitor)
COc1ccccc1N(CC(=O)NC1CCCCC1)S(C)(=O)=O	HIF act 94
C[n+]1cccc(C(=O)NNC(=O)C23CC4CC(CC(C4)C2)C3)c1	none
CCOc1ccc2nc(NC(=O)c3ccco3)sc2c1	Platelet DG rel 50 (no result: Wee1 stabilizer)
CC(C)CC(NC(=O)/C(=C/c1ccco1)NC(=O)c1ccc(Br)o1)C(=O)O (centres undefined)	none (no result: Wee1 stabilizer)
CCCCOc1cccc(C(=O)Nc2ccc(NC(=O)c3cccs3)cc2)c1	aSyn UTR inh 64 (no result: Wee1 stabilizer)
Oc1ccc(/C=N/Nc2ncc(Br)cn2)c(O)c1	HIF act 18.9
Oc1ccc(/C=N/Nc2nccnc2Cl)c(O)c1	Wee1 stabilizer 10.1, aSyn UTR inh 87.7, Platelet DG rel 135.3
Cn1nc(C(=O)Nc2nc3ccc(S(C)(=O)=O)cc3s2)ccc1=O	Platelet DG rel 53.0
CN(C)c1ccc(/C=N/NC(=S)NCc2ccccc2)cc1	none
CC(=O)Nc1c([N+](=O)[O-])cc2[nH]c(=O)[nH]c2c1[N+](=O)[O-]	none
COc1cccc(CN2CCN(Cc3nc4c(s3)CCCC4)CC2CCO)c1 (centres undefined)	Wee1 stabilizer 10
CCSc1nc(-c2ccccc2)nc(C(Cl)Cl)n1	aSyn UTR inh 123
Cc1cc(C)n(-c2ccc3cccc(NS(C)(=O)=O)c3n2)n1	HIF act 52, aSyn UTR inh 90
Cc1cc(C)cc(NC(=O)c2sc3nc(C)cc(C)c3c2N)c1	none (no result: Wee1 stabilizer)
CCOc1ccc2cc(C3CC(c4ccco4)=NN3S(=O)(=O)c3ccccc3)c(Cl)nc2c1 (centres undefined)	none
O=C(CSc1nc2ccccc2c(=O)[nH]1)Nc1ccc(Br)cc1	HIF act 38 (no result: Wee1 stabilizer)
O=C(N/N=C/c1cc([N+](=O)[O-])ccc1Cl)c1cnccn1	aSyn UTR inh 81
O=C(Oc1c(-c2ccccc2)c(=O)n2c3c(cccc13)CC2)c1cccc([N+](=O)[O-])c1	aSyn UTR inh 77.3
O=C(N/N=C/c1cn(-c2ccccc2)nc1-c1cccs1)c1ccncc1	none
Cc1ccc(CCC(=O)Nc2ccc(C#N)cc2)o1	none (no result: Wee1 stabilizer)
O=C(c1ccc(CS(=O)c2ccccc2Cl)o1)N1CCN(c2ccccn2)CC1 (centres undefined)	none (no result: Wee1 stabilizer)
CCC(C)c1ccccc1NC(=O)C(C)OC(=O)c1ccco1 (centres undefined)	none (no result: Wee1 stabilizer, KLF5 inhibitor)
Cc1cc(C)c2nc(NNC(=O)c3ccc(S(=O)(=O)N4CCc5ccccc5C4)cc3)sc2c1	HIF act 22, aSyn UTR inh 75
COc1ccc(-c2cc(=Nc3c(C)n(C)n(-c4ccccc4)c3=O)c3ccccc3o2)cc1	none
O=C(O)/C=C/c1ccc2noc(-c3ccccc3)c2c1	Wee1 stabilizer 26.2
Cn1cc(Br)c(C(=O)NC2CCCCCC2)n1	none (no result: Wee1 stabilizer)
CN(Cc1cccc(F)c1)C(=O)c1ccccc1Sc1ccccc1C#N	none (no result: Wee1 stabilizer)
O=C(CSc1nc(-c2ccc(F)cc2)cc(C(F)(F)F)n1)Nc1ccc2c(c1)OCO2	none
O=C1[C@@H]2Cc3c([nH]c4ccccc34)C(c3ccccc3)N2C(=O)CN1C1CC1 (some centres undefined)	none (no result: Wee1 stabilizer)
O=C(CCSCc1ccccc1Cl)NCc1cccs1	none
Nc1ccccc1Nc1cc(-c2ccccc2)nn1-c1ccccc1	none
Clc1ccc(OCCCCCN2CCOCC2)cc1	none (no result: Wee1 stabilizer)
COc1cc(C(=O)N/C(=C\c2cn(S(=O)(=O)N(C)C)c3ccccc23)C(=O)N2CCCC2)cc(OC)c1OC	none (no result: Wee1 stabilizer)
COc1cc(/C=N/NC(N)=O)ccc1OCC(=O)N1C(C)CCCC1C (centres undefined)	Platelet DG rel 62
Cc1cc(NC(=O)COc2coc(CN3CCN(c4ccccc4F)CC3)cc2=O)no1	none (no result: Wee1 stabilizer, KLF5 inhibitor)
C(=C\c1nc2ccccc2[nH]1)/c1ccccc1	Platelet DG rel inconclusive
Cc1oc(-c2cccc3ccccc23)nc1CN1CCN(c2ncnc3ccccc23)CC1	none
COC(=O)C1=C(C)NC(=S)NC1/C=C/c1ccccc1 (centres undefined)	none
CNS(=O)(=O)c1cc(S(=O)(=O)NC)c2cccc3c2c1NC3=O	none (no result: Wee1 stabilizer)
COCCCNc1nc2c(-c3cccc(C)c3)nnn2c2ccccc12	Wee1 stabilizer 49
COc1cccc(C(=O)Nc2sc3c(c2C(=O)O)CCCC3)c1	none (no result: Wee1 stabilizer)
Cc1cc[n+](C2=C([O-])c3ccccc3C(=O)/C2=N\S(=O)(=O)c2cccs2)cc1C	aSyn UTR inh 74
FC(F)(F)c1nc2ccccc2n2c(-c3ccc(Cl)cc3)nnc12	aSyn UTR inh 107.9
Cc1cc2nnc(SCC(=O)Nc3cccc(S(=O)(=O)N4CCOCC4)c3)n2c2ccccc12	none
O=C(Nc1nc2ccccc2c(=O)s1)c1ccco1	Wee1 stabilizer 10
Cc1ccccc1Cn1cc(NC(=O)c2cc(C3CC3)on2)cn1	none
O=C1NCCc2c1[nH]c1ccc([N+](=O)[O-])cc21	aSyn UTR inh 70
O=C(Nc1nc2c(F)cc(F)cc2s1)c1ccccn1	HIF act 10, aSyn UTR inh 73
Cc1ccc(-c2cc(-c3ccc(F)cc3)nc(N)c2C#N)o1	aSyn UTR inh 62.7
COc1ccccc1N(CC(=O)N/N=C/c1c(O)ccc2ccccc12)S(C)(=O)=O	HIF act 11, aSyn UTR inh inconclusive
CCCCCC(=O)NNC(=S)NC(=O)c1cccc([N+](=O)[O-])c1	HIF act 62.2
COc1cccc(CNC(=O)c2nnn(CC(=O)Nc3ccc(Br)cc3)c2N)c1	aSyn UTR inh 86.0 (no result: Wee1 stabilizer)
O=C(Oc1c(CN2CCOCC2)cc(Cl)c2cccnc12)c1ccc(F)cc1	aSyn UTR inh 65
C=C[C@@]1(C)CC(=O)[C@]2(O)[C@@]3(C)[C@@H](O)CCC(C)(C)[C@@H]3[C@H](O)[C@H](OC(C)=O)[C@@]2(C)O1	aSyn UTR inh 72, Platelet DG rel 90 (no result: Wee1 stabilizer, KLF5 inhibitor)
O=C(N/N=C/c1cc2cc3c(cc2nc1Cl)OCO3)c1ccncc1	HIF act 345.2, Platelet DG rel inconclusive
COc1ccc(-c2nnc3sc(C4CCCCC4)nn23)cc1OC	aSyn UTR inh 65.3
CCc1cc(C(=O)NCC2CCCO2)sc1C (centres undefined)	none (no result: Wee1 stabilizer)
Cc1nc(-c2cccc(NC(=O)c3ccco3)c2)cs1	none (no result: Wee1 stabilizer)
CC(=O)Nc1nc2cc3c(cc2s1)OCO3	none
O=C(COC(=O)c1cc(F)cc(F)c1)NCCCc1ccccc1	none (no result: Wee1 stabilizer)
